ELG1 genotox: inducers of genotoxicity in HEK293T ELG1-luciferase cells | HEK293T ELG1-luciferase reporter, luminescence, 16 h | Potency, µM (doses to about 46 µM), most hits filed as activators | 1.3% of 330,000 active | AID 504466; also: nearly all actives have a fitted effect of over 60% in size
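Luminescence read-out: rising ELG1-luciferase signal, reflecting elevated ELG1 protein under genetic stress, flags genotoxic compounds. Cells were treated for 16 hr at 37 °C before ONE-Glo detection.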
FLuc modulator: counter-screen for miR-21 project: firefly luciferase inhibitors or activators. P08659. purified FLuc, Km substrates, luminescence inhibition. Potency, µM (titrated, usually from 57.5 µM), most hits filed as inhibitors. 6.9% of 360,000 active; also: nearly all actives have a fitted effect of over 55% in size
Target sequence (P08659 whole entry, looked up): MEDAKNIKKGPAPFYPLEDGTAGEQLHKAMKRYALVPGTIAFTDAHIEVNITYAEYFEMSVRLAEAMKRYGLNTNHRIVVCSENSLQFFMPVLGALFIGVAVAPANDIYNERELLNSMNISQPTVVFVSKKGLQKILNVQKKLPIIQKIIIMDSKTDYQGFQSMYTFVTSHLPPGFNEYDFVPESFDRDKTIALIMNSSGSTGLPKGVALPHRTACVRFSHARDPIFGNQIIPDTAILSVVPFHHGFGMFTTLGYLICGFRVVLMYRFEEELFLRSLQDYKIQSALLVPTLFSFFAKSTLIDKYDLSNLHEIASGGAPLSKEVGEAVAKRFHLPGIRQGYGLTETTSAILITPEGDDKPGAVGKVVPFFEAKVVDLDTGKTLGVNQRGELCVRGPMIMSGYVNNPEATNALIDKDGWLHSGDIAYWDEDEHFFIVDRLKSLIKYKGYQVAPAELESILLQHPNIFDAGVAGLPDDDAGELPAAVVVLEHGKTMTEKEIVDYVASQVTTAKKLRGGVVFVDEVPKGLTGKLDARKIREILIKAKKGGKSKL
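Purified P. pyralis luciferase, 10 nM final, with Km-level 10 uM D-luciferin and 10 uM ATP in 50 mM Tris acetate pH 7.5, 10 mM Mg acetate, 0.01% Tween-20, 0.05% BSA; 6-point qHTS titration about 60 µM downward; luminescence read.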
NPC1 promoter act: activates the NPC1 promoter | Huh7 NPC1 promoter luciferase reporter, 24 h | Potency, µM (series often up to 9.22 µM), actives largely listed as activators | 2.4% of 320,000 active | AID 485313; also: nearly all actives have a fitted effect of over 60% in size
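Compounds in DMSO were transferred onto Huh7 NPC1-luciferase reporter cells pre-incubated 2 h; after 24 h at 37 °C, Amplite reagent was dispensed and luminescence recorded 10 min later.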
Rab9 promoter act: Rab9 promoter activation; Huh7 Rab9 promoter-luciferase reporter, luminescence, 24 h; Potency, µM (doses to about 9.22 µM), actives largely listed as activators; 2.8% of 320,000 active; AID 485297; also: nearly all actives have a fitted effect of over 60% in size
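Luminescence read-out: Huh7 cells stably expressing Rab9-luciferase, treated 24 h with compound at 37 °C, then lysed with luciferase reagent for 10 min at ambient before reading.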
ELG1 DNA repair: ELG1-dependent DNA repair inhibition; Potency, µM (highest dose often 46.1 µM), actives largely listed as inhibitors; HEK293T ELG1-luciferase reporter, luminescence, 16 h; DNA damage induced by 5-fluorouridine; 2.3% of 330,000 active; also: nearly all actives have a fitted effect of over 55% in size
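DMSO vehicle served as the neutral condition. Each well held 2,000 cells given 5-fluorouridine plus compound; after 16 hr at 37 °C/5% CO2, ONE-Glo was added and luciferase measured 30 min later.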
SMN2 splice enh: enhancers of SMN2 splice variant expression | HEK293 SMN2-luciferase splicing reporter, luminescence, 30-36 h | Potency, µM (doses to about 46.1 µM), most hits filed as activators | 2.8% of 210,000 active | AID 1458; also: nearly all actives have a fitted effect of over 55% in size
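HEK293 cells carry an SMN2 […]–luciferase reporter in which exon 7 inclusion puts luciferase in frame. Cells were plated 10-12 h before compound addition, then incubated 30-36 h at 37C. ONE-Glo luminescence was read; sodium butyrate at 4.5 mM final served as control.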
Hits are given with their value; i = inactive; ? = inconclusive; nt = no result shown; [ ] = another dose, or the depositor's remark. Only some compounds are listed: those with a hit (about 9.2% of all), similar ones and a draw of the others. Calls follow the shape of the dose curve; as a rule, active = well fitted curve in the direction sought with a large enough effect; inconclusive = small, poorly fitted or top-dose-only effect, or another doubt; inactive = no such curve, though single readings can be large; an effect the other way counts as inactive or inconclusive.

SMILES	ELG1 genotox	FLuc modulator	NPC1 promoter act	Rab9 promoter act	ELG1 DNA repair	SMN2 splice enh
Cc1ccc(NC(=O)Nc2ccc3c(c2)nc(C)n3C)cc1	?	3µM	1.4µM	0.5µM	?	nt
O=C(COC(=O)CSc1ccc([N+](=O)[O-])cc1)NCC1CCCO1 (centres undefined)	i	i	i	i	i	nt
Cc1c(NC(=O)CS(=O)(=O)c2ccccc2)c(=O)n(-c2ccccc2)n1C	i	i	i	i	i	i
Cn1c(CN2CCOCC2)nc2cc(NC(=O)c3ccc(F)cc3)ccc21	i	i[2.3 µM]	i	i	?	nt
Cc1ccc(C(=O)N/C(=C\c2ccc(Br)cc2)c2nc(=S)[nH][nH]2)cc1	i	?	i	i	?	i
N/C(=N\OC(=O)COc1ccc(Cl)cc1Cl)c1ccncc1	?	3.01µM	2.82µM	0.631µM	?	nt
Cc1cc(C(=O)OCC(=O)Nc2cccnc2Cl)c2ccccc2n1	i	i	i	i	i	i
Cc1ccc(C)c(S(=O)(=O)N2CCN(C(=O)C3CCN(C(=O)c4ccc(F)cc4)CC3)CC2)c1	i	i	i	i	?	nt
O=C(Nc1cccc(C(F)(F)F)c1)Nc1ccc2snnc2c1	nt	i	nt	nt	nt	i
S=c1[nH]nc(-c2ccncc2)n1/N=C/c1cn(-c2ccccc2)nc1-c1ccccc1	i	2.69µM	i	?	i	nt
O=C(O)c1ccccc1NC(=O)N1c2ccccc2Sc2ccccc21	nt	?	nt	nt	nt	i
CCn1c(=N)c(C(=O)NCC2CCCO2)cc2c(=O)n3cc(C)ccc3nc21 (centres undefined)	nt	i	nt	nt	nt	i
CCc1ccc(/C=N/Nc2ncnc3nc[nH]c23)cc1	7.3µM	3µM	2.8µM	1.3µM	?	nt
CC(/C=C1\SC(=S)N(CC(=O)O)C1=O)=C\c1ccccc1	i	17µM	?	i	?	nt
CC(C)c1ccc(NC(=S)NN2CCOCC2)cc1	i	?	?	?	?	22µM
COCCNC(=O)CSc1nc(-c2cc(OC)c(OC)c(OC)c2)[nH]c1-c1ccc(Cl)cc1	nt	i	nt	nt	nt	i
COC(=O)c1ccc(N/C=C/C(=O)c2ccccc2)cc1	?	0.6µM	?	0.5µM	?	nt
CC(C)c1ccc(-c2noc(SCC(=O)N3CCN(c4ccccc4F)CC3)n2)cc1	nt	2.39µM	nt	nt	nt	nt
CCOC(=O)c1cc(S(=O)(=O)Nc2cc(F)ccc2C)[nH]n1	nt	i	nt	nt	nt	nt
Cc1ccccc1NC(=O)Cn1c(=O)n(Cc2ccc3c(c2)OCO3)c(=O)c2oc3ccccc3c21	nt	i	nt	nt	nt	nt
CCOC(=O)c1ccc(-c2ccc3[nH]c4ccccc4c(=O)c3c2)cc1F	?	0.54µM	?	i	?	nt
CCN(CC)S(=O)(=O)c1ccc(-c2nnc3sc4cccc(C)c4n23)cc1	i	i	i	i	23µM	i
CCSc1nsc(NC(=O)Nc2ccccc2F)n1	i	10.7µM	2.82µM	1.58µM	?	nt
CCOc1ccccc1NC(=O)c1csc(C)c1C	i	?	i	i	i	nt
Cc1ccc(C(=O)NC(=S)Nc2ccc(N3CCOCC3)cc2)c(C)c1	i	i	i	i	i	i
SMILES	ELG1 genotox	FLuc modulator	NPC1 promoter act	Rab9 promoter act	ELG1 DNA repair	SMN2 splice enh
Cc1ccc(-c2csc3ncnc(SCc4ccc(C(=O)O)cc4)c23)cc1	i	i	i	i	i	nt
Cc1cccc(/C=C/C(=O)c2ccc(N3CCOCC3)cc2)c1	i	21µM	i	i	i	i
Cc1ccc(N2C(=O)CC(SCC(=O)Nc3ccc(S(N)(=O)=O)cc3)C2=O)cc1 (centres undefined)	?	27µM	?	?	?	nt
O=C(NCCN1CCOCC1)c1cc(-c2ccc(Br)cc2)on1	i	i	i	i	i	i
CC(C)C[C@H](NC(=O)N1CCCCCC1)C(=O)O	i	i	i	i	i	nt
Cc1ccc(C(=O)O/N=C(\N)Cc2ccc([N+](=O)[O-])cc2)c(Cl)c1	i	21µM	i	i	?	nt
